The values below come from PubChem BioAssay AID743279 (National Center for Advancing Translational Sciences (NCATS), 2014).

Out of some 360,000 compounds screened, about 17,000 (4.7%) were called active. Inconclusive results (about 5%) are left out. No stated cut-off is given here; in the data, active means activity change below about -50%; inconclusive means mostly about -30% to -49%; inactive means weaker than that. Many of the other results were omitted from the sample, so actives are more common in it than they were.
On the % scale 0 is the no-effect control and ±100 the full control effect.

The test can be described thus: qHTS for Inhibitors of Inflammasome Signaling: IL-1-beta AlphaLISA Primary Screen. The settings on record: THP-1 LPS/ATP IL-1B secretion, 16 h; at 57.5 µM, stronger effect = lower value. Summed up:
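Secreted IL-1B measured by AlphaLISA bead assay after 16 h compound exposure of THP-1 cells; compounds (final up to 57.5 uM) added 1 h before LPS (250 ng/mL) and ATP (1.25 mM) stimulation; lower signal means less secretion.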
Regarding `O=C(NCc1ccccc1)C1=C[C@H](C2CC2)C[C@H](OCc2ccc(CO)cc2)O1`, the activity change is -25.1% (inactive).
With `Cc1ccc2sc(N(CCN(C)C)C(=O)/C=C/c3cccs3)nc2c1C` the figure was 6.57% (inactive).
For the compound `CCOC(=O)Nc1sc(C(=O)N(C)C)c(C)c1C(=O)OCC`, the activity change was 20.1% (inactive).
With `C=CCn1nc(C(=O)OCC)cc1-c1sc(NC(=O)c2ccccc2)nc1C`, the activity change was -29.6% (inactive).
To `CCCCCCCCCCCCCCCC(=O)OC/C=C(C)/C=C/C=C(C)/C=C/C1=C(C)CCCC1(C)C` belongs -8.52% (inactive).
As for `Cc1nn(-c2ccccc2)nc1C(=O)OCC(=O)N1CCCCC1C` (stereo unspecified), the activity change was 12% (inactive).
With `Nc1c(C(=O)c2cccs2)sc2nsc(SCCN3CCCCC3)c12` the figure was -95.7% (active); with `COc1cc(C(=S)N2CCOCC2)cc(OC)c1OC(=O)c1ccc([N+](=O)[O-])cc1[N+](=O)[O-]`, -15.3% (inactive).
Consider `COc1ccc(Cl)cc1-n1c(C)cc(C(=O)OCC(=O)N2CC(=O)Nc3ccccc32)c1C`, for which the activity change was -23.3% (inactive).
To `C[C@H](CO)N1C[C@H](C)[C@H](CN(C)C(=O)c2ccncc2)OCc2ccccc2-c2c(n(C)c3ccccc23)C1=O` belongs 42.4% (inactive).
Consider `Cc1ccc(F)c(S(=O)(=O)NC(=O)C2(C)CCN2C(=O)c2ccco2)c1` (stereo unspecified), for which the activity change was 24% (inactive).
In the case of `CCCN1CCN(CCCNC(=O)CN2C(=O)COc3ccccc32)CC1`, the activity change was 5.04% (inactive).
To `CC(C)n1c(-c2cccs2)nc2ccccc21` belongs -1.34% (inactive).
As for `CCCNC(=O)C1(C)CCN1C(=O)C1(c2ccccc2)CC1` (stereo unspecified), the activity change is 0% (inactive).
Turning to `COc1ccc(CCNCc2c(-c3ccccc3)n(C)c3ccccc23)cc1`, the activity change was -97.2% (active).
With `Cc1cc(C)cc(OCC(=O)NCc2cc(C)nc3ccccc23)c1`, the activity change is 14.8% (inactive).
To `Cc1cccc(NC(=O)CSC(N)=O)c1C` belongs -90.9% (active); to `CN(C)c1ccc(C(CC(=O)O)C(=O)O)cc1` (stereo unspecified), 15% (inactive).
Turning to `c1ccc2cc3c(NCCN4CCOCC4)ccnc3cc2c1`, the activity change is -83.2% (active).
With `O=S1(=O)CCOC[C@H](Cc2ccccc2)N1Cc1ccccc1Br`, the activity change was -7.15% (inactive).
As for `COC(=O)c1ccc2c(c1)S(=O)(=O)NC2C` (stereo unspecified), the activity change is 5.94% (inactive).
Turning to `CN(C)c1ccc(/C=C/C(=O)c2ccc(O)cc2)cc1[N+](=O)[O-]`, the activity change is -97.8% (active).
For the compound `CCCCCCN1CCN(C2CN(Cc3cn(CCCCCC)nn3)S(=O)(=O)C2)CC1` (stereo unspecified), the activity change is -17.7% (inactive).
In the case of `Cc1cc(C)c2nc(N(CCN(C)C)C(=O)/C=C/c3cccs3)sc2c1`, the activity change was 16.5% (inactive).
With `CCOc1ccc(CCN2C(=O)C(=O)N([C@@H](CC(C)C)CN3CCC[C@H]3CN3C(=O)C(=O)NC[C@@H]3Cc3ccccc3)C[C@@H]2CC(C)C)cc1` the figure was -1.26% (inactive); with `COCCCN(C(=O)Cn1ncc2c(=O)oc3ccc(C)cc3c21)C(C)c1ccncc1` (stereo unspecified), 7.95% (inactive).
Regarding `Cc1nc2c(OCc3ccc(Cl)cc3)cccn2c1N(C)Cc1cccs1`, the activity change was -66.3% (active).
On to `C/C(=N\N=C(N)N)c1ccc(Cl)cc1`, for which the activity change is -86.4% (active).
Take `Cc1cc(Br)cn2c(Cc3ccccc3C(F)(F)F)c(C3CCCCC3)nc12`: the activity change was 1.07% (inactive).
As for `Cc1ccc(CN2CCN(Cc3cn(C)nc3-c3ccccc3)CC2CCO)o1` (stereo unspecified), the activity change was 40.4% (inactive).
Take `O=C(Cn1cc(C(=O)C2CC2)c2ccccc21)Nc1ccccc1Cl`: the activity change is -2.81% (inactive).
`Cn1c(N)cc(=O)n(C)c1=S`: the activity change was 19% (inactive).
As to `C/C(=N/Nc1ccc(Cl)cc1)c1cnnc(-c2ccccc2)n1`, the activity change is 58.2% (inactive).
Turning to `COc1ccccc1NC(=O)C(C)OC(=O)CC1CCCC1` (stereo unspecified), the activity change is 23.8% (inactive).
`COc1cc(OC)cc(C2=Cc3ccccc3C(CC(=O)c3ccco3)N2c2ccc(-c3cnc(OC)nc3)cc2)c1` (stereo unspecified): the activity change was 3.59% (inactive).
Turning to `Cc1c(C(=O)N2CCCc3ccccc32)oc2ccccc12`, the activity change was 3.03% (inactive).
For `Cc1cc2cc3c(cc2nc1SCC(=O)Nc1c(C)cccc1C)CCC3`, the activity change was 13% (inactive).
To `CC1CCN(CCCNC(=O)CN2C(=O)CSc3ccc(S(=O)(=O)N4CCCCC4)cc32)CC1` belongs -0.367% (inactive); to `Clc1ccc2nc(CSc3ccccc3)cn2c1`, -87.1% (active).
To `CONC(=O)c1cc(OCC(F)(F)F)ccc1OCC(F)(F)F` belongs -0.808% (inactive).
With `O=C(NCc1cccc(CNC(=O)Nc2cccc(O)c2)c1)Nc1cccc(O)c1`, the activity change was -13% (inactive).
With `S=C(NCC1CCCO1)N1CCN(c2ccc(Cl)c(Cl)c2)CC1` (stereo unspecified) the figure was -64.9% (active).
In the case of `Cc1cccc(OCC(=O)Nc2ccc(NC(=O)c3ccco3)c(C)c2)c1`, the activity change was -0.614% (inactive).
As to `Cc1cc(-n2nc(C)cc2C)n2nc(C)c(-c3ccccc3)c2n1`, the activity change was -4.92% (inactive).
For the compound `Cc1cc(C)c(S(=O)(=O)N(C)CC(=O)NCC2CCCO2)c(C)c1` (stereo unspecified), the activity change is 4.54% (inactive).
With `CC(=O)NN=C(C)c1ccc(NC(=O)C2CC2)cc1`, the activity change is -22.8% (inactive).
With `COc1ccc(C(=O)N(C)Cc2ccc(OC)c(OC)c2OC)cc1S(=O)(=O)N1CCOCC1`, the activity change is -8.15% (inactive).
To `CC(=O)N(Cc1cc(=O)[nH]c2ccccc12)c1ccc(C)cc1C` belongs 1.3% (inactive).
With `C[C@H]1CN([C@@H](C)CO)C(=O)CCCn2cc(nn2)CO[C@@H]1CN(C)S(=O)(=O)c1cccc(C#N)c1` the figure was 12.5% (inactive).
With `Cc1ccc(N(C(=O)c2snc(C(N)=O)c2N)C(C(=O)NCC2CCCO2)c2c[nH]c3ccccc23)cc1` (stereo unspecified) the figure was -66.2% (active); with `Cc1cc(C)c2[nH]c(=O)c(C(c3nnnn3Cc3ccc4c(c3)OCO4)N3CCCC3)cc2c1` (stereo unspecified), -10.3% (inactive).
Regarding `Cc1cccc(N2CCN(C(=O)c3cccc(N4C(=O)C5C6C=CC(C6)C5C4=O)c3)CC2)c1C` (stereo unspecified), the activity change is -52.9% (active).
To `CCOC(=O)C1CCCN(C(=O)c2ccc(C)c(S(=O)(=O)N3CCCCC3)c2)C1` (stereo unspecified) belongs 4.44% (inactive).
To `CC(=O)c1ccc(S(=O)(=O)N(C)CCCC(=O)N(C)Cc2ccccc2F)cc1` belongs -0.0792% (inactive); to `Cc1ccc(Nc2nc(CSc3nnc(-c4ccncc4)n3-c3ccccc3C)cs2)cc1`, -74.1% (active); to `c1ccc(-c2cc(N3CCCCC3)c3ccccc3n2)cc1`, -26.2% (inactive).
With `COc1ccccc1OCC(O)CN1CCOCC1` (stereo unspecified), the activity change was 5.64% (inactive).
Turning to `O=C(OC1CC2CC1[C@H]1CCCCN1C2=O)N1CCOCC1` (stereo partly specified), the activity change is 7.59% (inactive).
To `CCOc1cc(/C=C(/C#N)c2ccc(Cl)cc2)cc(Cl)c1OCC(=O)O` belongs 31.7% (inactive).
With `O=C(NCCc1ccccc1)/C(=C\c1ccc([N+](=O)[O-])cc1)NC(=O)c1ccccc1` the figure was 4.21% (inactive); with `CCOC(=O)c1c(C)[nH]c2c1-c1ccccc1C(=O)C2=O`, -53.9% (active).
On to `O=C(COC(=O)c1ccccc1NC(=O)c1ccco1)Nc1ccc2c(c1)OC(F)(F)O2`, for which the activity change is 22.1% (inactive).
Consider `Cc1ccc(S(=O)(=O)N2CCN(C(=O)Cc3sc(C)nc3-c3ccc(F)cc3)CC2)c(C)c1`, for which the activity change was -50.5% (active).
To `COc1ccc(/C=C/C(=O)NC(=S)N2CCCC(C(N)=O)C2)cc1` (stereo unspecified) belongs -22.6% (inactive); to `Cc1ccc2nc(N(CCN(C)C)C(=O)C3=COCCO3)sc2c1`, -6.05% (inactive); to `CN1CCN(CCNC(=O)Nc2ccccc2[N+](=O)[O-])CC1`, -9.61% (inactive).
As to `CCCCCCCCOC1OC(CO)C(O)C(O)C1NC(C)=O` (stereo unspecified), the activity change is 48.8% (inactive).
With `COc1cc(/C=C/CNC[C@H]2O[C@@H](n3cnc(C(N)=O)n3)[C@H](O)[C@@H]2O)ccc1O`, the activity change is -17.5% (inactive).
For `COc1ccc(CN2C(=O)C(CC(=O)NC3CCCCC3)CC(C(=O)N3CCOCC3)=C2C)cc1` (stereo unspecified), the activity change was -7.47% (inactive).
Consider `CC(Nc1ccc([N+](=O)[O-])cc1[N+](=O)[O-])c1ccccc1` (stereo unspecified), for which the activity change is 5.52% (inactive).
For `CCOC(=O)Nc1ccc(NC(=O)OCC)cc1`, the activity change is 0.929% (inactive).
Regarding `O=C(N[C@H]1C/C=C\C(c2cccc(F)c2)N(Cc2ccccc2)C(=O)C1)OCC1c2ccccc2-c2ccccc21` (stereo partly specified), the activity change was -10% (inactive).
Turning to `C[C@H](CO)N1C[C@H](C)[C@@H](CN(C)C(=O)c2cnccn2)Oc2ncc(Br)cc2C1=O`, the activity change was 33.8% (inactive).
In the case of `COc1ccc(NC(=O)CN2C(=O)CSc3ccc(S(=O)(=O)N4CCC(C)CC4)cc32)cc1`, the activity change was -67.1% (active).
In the case of `O=S(=O)(NCCc1ccccn1)c1cc(Cl)cc(Cl)c1O`, the activity change was 0% (inactive).
Consider `N#Cc1nc(COc2ccc(-c3ccccc3)cc2)oc1NCc1cccnc1`, for which the activity change is -79.6% (active).
Consider `C[C@@H]1CN([C@@H](C)CO)C(=O)CCCn2nncc2CO[C@@H]1CN(C)S(=O)(=O)c1ccc(-c2ccccc2)cc1`, for which the activity change was -3.91% (inactive).
With `Cc1ccc(CNC(=O)c2cccnc2Cl)cc1`, the activity change was 55.4% (inactive).
On to `Cc1c(NS(=O)(=O)c2ccc(NC3CCCC3)c([N+](=O)[O-])c2)c(=O)n(-c2ccccc2)n1C`, for which the activity change was -9.94% (inactive).
As to `CS(=O)(=O)N1CCN(c2ccc(C(=O)NC3C4CC5CC(C4)CC3C5)cc2[N+](=O)[O-])CC1` (stereo unspecified), the activity change is 5.99% (inactive).
Consider `CCOc1cc(-c2cc(-c3ccc(OC)cc3)nc(N)c2C#N)ccc1O`, for which the activity change was -3.59% (inactive).
With `O=C(NN=CC=Cc1ccccc1)C(O)C(O)C(=O)NN=CC=Cc1ccccc1` (stereo unspecified), the activity change was -17.2% (inactive).
Take `COC(=O)C(Cc1c[nH]c2ccccc12)NC(=O)CCNC(=O)c1ccco1` (stereo unspecified): the activity change was 19.3% (inactive).
To `Cc1ccc(S(=O)(=O)N(CC(=O)NN=C2CCN(C)CC2)c2ccc(F)cc2)cc1` belongs 31% (inactive); to `O=C(Nc1nc(-c2ccco2)c(-c2ccco2)s1)c1ccco1`, -77.4% (active).
With `Cc1ccc(CN(C(=O)c2sc3ccccc3c2Cl)C2CCS(=O)(=O)C2)cc1` (stereo unspecified), the activity change was -2.89% (inactive).
